# Laboratory results as given in article PMC5540273 (PLoS ONE, 2017).
# “And” between values parts separate entries of the source, which are not always exact repeats. Identical values can stand only once. Like-named read-outs stand apart in the source and are kept apart here.
# How the values were obtained:
# KIT-autoinhibited = conditions: concentration: 1 μM, replicates: in singlicate, n = 1
# KIT = conditions: concentration: 1 μM, replicates: in singlicate, n = 1
# LATS1 = conditions: concentration: 1 μM, replicates: in singlicate, n = 1
# LATS2 = conditions: concentration: 1 μM, replicates: in singlicate, n = 1
# LCK = conditions: concentration: 1 μM, replicates: in singlicate, n = 1
# LIMK1 = conditions: concentration: 1 μM, replicates: in singlicate, n = 1
# LIMK2 = conditions: concentration: 1 μM, replicates: in singlicate; n = 1
# LKB1 = system: T1, LKB1; conditions: concentration: 1 μM, replicates: in singlicate, n = 1
# T1 construct: gene STK11
# LOK = system: T2, LOK; conditions: concentration: 1 μM, replicates: in singlicate, n = 1
# T2 construct: gene STK10
# LRRK2 = conditions: concentration: 1 μM, replicates: in singlicate, n = 1
# LTK = conditions: concentration: 1 μM, replicates: in singlicate, n = 1
# LYN = conditions: concentration: 1 μM, replicates: in singlicate, n = 1
# LZK = system: T3, LZK; conditions: concentration: 1 μM, replicates: in singlicate, n = 1
# T3 construct: gene MAP3K13
# MAK = conditions: concentration: 1 μM, replicates: in singlicate, n = 1
# MAP3K15 = conditions: concentration: 1 μM, replicates: in singlicate, n = 1
# MAP3K1 = conditions: concentration: 1 μM, replicates: in singlicate; n = 1
# MAP3K2 = conditions: concentration: 1 μM, replicates: in singlicate, n = 1
# MAP3K3 = conditions: concentration: 1 μM, replicates: in singlicate, n = 1
# MAP3K4 = conditions: concentration: 1 μM, replicates: in singlicate, n = 1
# MAP4K2 = conditions: concentration: 1 μM, replicates: in singlicate, n = 1
# 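Also: KINOMEscan kinase panel screen.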
compound,measurement,setting,value
Cc1cccc(-c2nc(Nc3ccc4ncsc4c3)c3ccccc3n2)n1 [GW867588],%Inh,KIT-autoinhibited,12%
same,%Inh,KIT,0%
same,%Inh,LATS1,2%
same,%Inh,LATS2,0%
same,%Inh,LCK,9%
same,%Inh,LIMK1,4%
same,%Inh,LIMK2,0%
same,%Inh,LKB1,23%
same,%Inh,LOK,27%
same,%Inh,LRRK2,60%
same,%Inh,LTK,7%
same,%Inh,LYN,0%
same,%Inh,LZK,7%
same,%Inh,MAK,0%
same,%Inh,MAP3K15,0%
same,%Inh,MAP3K1,0%
same,%Inh,MAP3K2,8%
same,%Inh,MAP3K3,6%
same,%Inh,MAP3K4,0%
same,%Inh,MAP4K2,0%
O=c1cc(N2CCOCC2)nc2n(Cc3cccc(F)c3)ccn12 [GSK2297430],%Inh,KIT-autoinhibited,0%
same,%Inh,KIT,10%
same,%Inh,LATS1,0%
same,%Inh,LATS2,0%
same,%Inh,LCK,23%
same,%Inh,LIMK1,9%
same,%Inh,LIMK2,5%
same,%Inh,LKB1,0%
same,%Inh,LOK,0%
same,%Inh,LRRK2,31%
same,%Inh,LTK,68%
same,%Inh,LYN,0%
same,%Inh,LZK,0%
same,%Inh,MAK,21%
same,%Inh,MAP3K15,0%
same,%Inh,MAP3K1,17%
same,%Inh,MAP3K2,0%
same,%Inh,MAP3K3,0%
same,%Inh,MAP3K4,10%
same,%Inh,MAP4K2,0%
CC(=O)Nc1ccc(COc2ccc(Nc3ccnc4cc(-c5ccccn5)ccc34)cc2)cc1.Cl [GW440148],%Inh,KIT-autoinhibited,72%
same,%Inh,KIT,100%
same,%Inh,LATS1,0%
same,%Inh,LATS2,0%
same,%Inh,LCK,31%
same,%Inh,LIMK1,0%
same,%Inh,LIMK2,0%
same,%Inh,LKB1,20%
same,%Inh,LOK,7%
same,%Inh,LRRK2,0%
same,%Inh,LTK,7%
same,%Inh,LYN,1%
same,%Inh,LZK,3%
same,%Inh,MAK,43%
same,%Inh,MAP3K15,2%
same,%Inh,MAP3K1,11%
same,%Inh,MAP3K2,0%
same,%Inh,MAP3K3,0%
same,%Inh,MAP3K4,0%
same,%Inh,MAP4K2,0%
O=C(c1ccc(-c2cc(-c3c[nH]nc3-c3ccccn3)ccn2)cc1)N1CCOCC1 [GW812171],%Inh,KIT-autoinhibited,29%
same,%Inh,KIT,0%
same,%Inh,LATS1,0%
same,%Inh,LATS2,0%
same,%Inh,LCK,0%
same,%Inh,LIMK1,0%
same,%Inh,LIMK2,0%
same,%Inh,LKB1,0%
same,%Inh,LOK,28%
same,%Inh,LRRK2,0%
same,%Inh,LTK,4%
same,%Inh,LYN,0%
same,%Inh,LZK,0%
same,%Inh,MAK,0%
same,%Inh,MAP3K15,0%
same,%Inh,MAP3K1,0%
same,%Inh,MAP3K2,22%
same,%Inh,MAP3K3,0%
same,%Inh,MAP3K4,9%
same,%Inh,MAP4K2,0%
Nc1nc(-c2ccc3c(N)n[nH]c3c2)cc(N2CCCC2)n1 [GSK2227430],%Inh,KIT-autoinhibited,0%
same,%Inh,KIT,12%
same,%Inh,LATS1,0%
same,%Inh,LATS2,5%
same,%Inh,LCK,0%
same,%Inh,LIMK1,0%
same,%Inh,LIMK2,3%
same,%Inh,LKB1,1%
same,%Inh,LOK,0%
same,%Inh,LRRK2,0%
same,%Inh,LTK,0%
same,%Inh,LYN,0%
same,%Inh,LZK,0%
same,%Inh,MAK,27%
same,%Inh,MAP3K15,0%
same,%Inh,MAP3K1,0%
same,%Inh,MAP3K2,0%
same,%Inh,MAP3K3,0%
same,%Inh,MAP3K4,0%
same,%Inh,MAP4K2,0%
Cl.Cl.Cl.Fc1ccc(-c2ncn(C3CCNCC3)c2-c2ccnc(Nc3ccccc3)n2)cc1 [SB-238039],%Inh,KIT-autoinhibited; 1 µM,2% and 0%
same,%Inh,KIT; 1 µM,12% and 0%
same,%Inh,LATS1; 1 µM,17% and 16%
same,%Inh,LATS2; 1 µM,0% and 12%
same,%Inh,LCK; 1 µM,69% and 32%
same,%Inh,LIMK1; 1 µM,13% and 0%
same,%Inh,LIMK2,0%
same,%Inh,LKB1; 1 µM,55% and 23%
same,%Inh,LOK; 1 µM,35% and 2%
same,%Inh,LRRK2; 1 µM,27% and 0%
same,%Inh,LTK; 1 µM,27% and 37%
same,%Inh,LYN; 1 µM,42% and 15%
same,%Inh,LZK; 1 µM,0% and 7%
same,%Inh,MAK; 1 µM,3% and 41%
same,%Inh,MAP3K15; 1 µM,0% and 4%
same,%Inh,MAP3K1,0%
same,%Inh,MAP3K2; 1 µM,63% and 27%
same,%Inh,MAP3K3; 1 µM,69% and 98.9%
same,%Inh,MAP3K4; 1 µM,2% and 0%
same,%Inh,MAP4K2; 1 µM,36% and 7%
O=C(Nc1n[nH]c2cc(-c3cccc(F)c3)ccc12)C1CC1 [SB-735464],%Inh,KIT-autoinhibited,1%
same,%Inh,KIT,33%
same,%Inh,LATS1,0%
same,%Inh,LATS2,18%
same,%Inh,LCK,3%
same,%Inh,LIMK1,0%
same,%Inh,LIMK2,0%
same,%Inh,LKB1,0%
same,%Inh,LOK,6%
same,%Inh,LRRK2,0%
same,%Inh,LTK,0%
same,%Inh,LYN,9%
same,%Inh,LZK,2%
same,%Inh,MAK,3%
same,%Inh,MAP3K15,48%
same,%Inh,MAP3K1,22%
same,%Inh,MAP3K2,5%
same,%Inh,MAP3K3,10%
same,%Inh,MAP3K4,24%
same,%Inh,MAP4K2,6%
CN1c2ccc(NCc3ccc(F)cc3)cc2-c2c(cnn2C)S1(=O)=O,%Inh,KIT-autoinhibited,0%
same,%Inh,KIT,24%
same,%Inh,LATS1,0%
same,%Inh,LATS2,0%
same,%Inh,LCK,4%
same,%Inh,LIMK1,0%
same,%Inh,LIMK2,0%
same,%Inh,LKB1,23%
same,%Inh,LOK,0%
same,%Inh,LRRK2,0%
same,%Inh,LTK,0%
same,%Inh,LYN,0%
same,%Inh,LZK,0%
same,%Inh,MAK,0%
same,%Inh,MAP3K15,0%
same,%Inh,MAP3K1,0%
same,%Inh,MAP3K2,0%
same,%Inh,MAP3K3,5%
same,%Inh,MAP3K4,11%
same,%Inh,MAP4K2,0%
NS(=O)(=O)c1cccc(-c2ccc3nccc(-c4cccc(S(N)(=O)=O)c4)c3c2)c1 [GW867253],%Inh,KIT-autoinhibited,25%
same,%Inh,KIT,0%
same,%Inh,LATS1,0%
same,%Inh,LATS2,0%
same,%Inh,LCK,0%
same,%Inh,LIMK1,0%
same,%Inh,LIMK2,0%
same,%Inh,LKB1,0%
same,%Inh,LOK,2%
same,%Inh,LRRK2,0%
same,%Inh,LTK,0%
same,%Inh,LYN,0%
same,%Inh,LZK,1%
same,%Inh,MAK,0%
same,%Inh,MAP3K15,0%
same,%Inh,MAP3K1,8%
same,%Inh,MAP3K2,15%
same,%Inh,MAP3K3,0%
same,%Inh,MAP3K4,12%
same,%Inh,MAP4K2,9%
Fc1ccc(-c2ncn(CCCN3CCOCC3)c2-c2cccnc2)cc1 [SB-211743],%Inh,KIT-autoinhibited,18%
same,%Inh,KIT,2%
same,%Inh,LATS1,9%
same,%Inh,LATS2,0%
same,%Inh,LCK,20%
same,%Inh,LIMK1,9%
same,%Inh,LIMK2,0%
same,%Inh,LKB1,46%
same,%Inh,LOK,14%
same,%Inh,LRRK2,0%
same,%Inh,LTK,18%
same,%Inh,LYN,0%
same,%Inh,LZK,0%
same,%Inh,MAK,15%
same,%Inh,MAP3K15,0%
same,%Inh,MAP3K1,7%
same,%Inh,MAP3K2,28%
same,%Inh,MAP3K3,0%
same,%Inh,MAP3K4,0%
same,%Inh,MAP4K2,0%
Nc1nccc(-c2c(-c3ccc(F)cc3)ncn2C2CCN(CC(F)(F)F)CC2)n1 [SB-236560],%Inh,KIT-autoinhibited,11%
same,%Inh,KIT,0%
same,%Inh,LATS1,0%
same,%Inh,LATS2,69%
same,%Inh,LCK,0%
same,%Inh,LIMK1,5%
same,%Inh,LIMK2,0%
same,%Inh,LKB1,0%
same,%Inh,LOK,2%
same,%Inh,LRRK2,0%
same,%Inh,LTK,100%
same,%Inh,LYN,13%
same,%Inh,LZK,7%
same,%Inh,MAK,29%
same,%Inh,MAP3K15,0%
same,%Inh,MAP3K1,0%
same,%Inh,MAP3K2,0%
same,%Inh,MAP3K3,0%
same,%Inh,MAP3K4,0%
same,%Inh,MAP4K2,0%
